Where “and” joins values, the source holds several entries; their conditions need not be identical. Identical values can stand only once. Among all 5,500 compounds or so, about 2,000 (36%) were called active. Another 18% or so got no clear call; they are omitted. Cut-off read from the data, not from the text of the source: active = normalized growth mostly below about 0.91 (no sharp cut-off); inconclusive = no clear call, values can overlap the other calls; inactive = mostly above about 0.92. This is one part of the list.
Test: chemical genetic growth profiling, strain panel (AID 1159580);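 note: tested at 20 µM; growth read once vehicle control cultures reached saturation at 30 °C; 1 = growth at the plate median or of vehicle wells; lower values mean less growth of the strain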
Settings: growth OD

Measured: normalized growth

C=C1C(N)CC2CC1C2(C)C (stereo not given)
inactive: S. cerevisiae deletion strains, locus YAL021C, strain ccr4, hits give low values 1.01 | S. cerevisiae deletion strains, locus YAL026C, strain drs2, hits give low values 1.01 | S. cerevisiae deletion strains, locus YAL030W, strain snc1, hits give low values 1.01 | S. cerevisiae deletion strains, locus YBL061C, strain skt5, hits give low values 1 | S. cerevisiae deletion strains, locus YBR009C, strain hhf1, hits give low values 1.01 | S. cerevisiae deletion strains, locus YBR021W, strain FUR4, hits give low values 1 | S. cerevisiae deletion strains, locus YBR023C, strain chs3, hits give low values 0.985 | S. cerevisiae deletion strains, locus YBR171W, strain sec66, hits give low values 0.99 | S. cerevisiae deletion strains, locus YBR229C, strain ROT2, hits give low values 1.01 | S. cerevisiae deletion strains, locus YBR231C, strain swc5, hits give low values 0.999 | S. cerevisiae deletion strains, locus YBR279W, strain paf1, hits give low values 0.997 | S. cerevisiae deletion strains, locus YCL011C, strain gbp2, hits give low values 0.983 | S. cerevisiae deletion strains, locus YCL016C, strain dcc1, hits give low values 1.01 | S. cerevisiae deletion strains, locus YCL029C, strain bik1, hits give low values 1.02 | S. cerevisiae deletion strains, locus YCL069W, strain vba3, hits give low values 0.996 | S. cerevisiae deletion strains, locus YCR088W, strain abp1, hits give low values 0.989 | S. cerevisiae deletion strains, locus YDL005C, strain med2, hits give low values 0.991 | S. cerevisiae deletion strains, locus YDL035C, strain GPR1, hits give low values 0.994 | S. cerevisiae deletion strains, locus YDL040C, strain nat1, hits give low values 0.994 | S. cerevisiae deletion strains, locus YDL074C, strain BRE1, hits give low values 1.02 | S. cerevisiae deletion strains, locus YDL101C, strain DUN1, hits give low values 1.03 | S. cerevisiae deletion strains, locus YDL134C, strain PPH21, hits give low values 1.03 | S. cerevisiae deletion strains, locus YDL185W, strain tfp1, hits give low values 1.01 | S. cerevisiae deletion strains, locus YDL192W, strain arf1, hits give low values 0.996 | S. cerevisiae deletion strains, locus YDR001C, strain nth1, hits give low values 1 | S. cerevisiae deletion strains, locus YDR069C, strain doa4, hits give low values 0.98 | S. cerevisiae deletion strains, locus YDR101C, strain arx1, hits give low values 0.979 | S. cerevisiae deletion strains, locus YDR137W, strain rgp1, hits give low values 1 | S. cerevisiae deletion strains, locus YDR150W, strain NUM1, hits give low values 0.998 | S. cerevisiae deletion strains, locus YDR159W, strain sac3, hits give low values 0.975 | S. cerevisiae deletion strains, locus YDR162C, strain NBP2, hits give low values 1.01 | S. cerevisiae deletion strains, locus YDR195W, strain ref2 0.977 | S. cerevisiae deletion strains, locus YDR297W, strain sur2, hits give low values 1 | S. cerevisiae deletion strains, locus YDR318W, strain mcm21, hits give low values 1 | S. cerevisiae deletion strains, locus YDR334W, strain swr1, hits give low values 0.99 | S. cerevisiae deletion strains, locus YDR335W, strain msn5, hits give low values 0.995 | S. cerevisiae deletion strains, locus YDR388W, hits give low values 1 | S. cerevisiae deletion strains, locus YDR392W, strain spt3, hits give low values 1.01 | S. cerevisiae deletion strains, locus YDR502C, strain sam2, hits give low values 1.04 | S. cerevisiae deletion strains, locus YEL003W, strain gim4, hits give low values 0.998 | S. cerevisiae deletion strains, locus YEL037C, strain rad23, hits give low values 0.99 | S. cerevisiae deletion strains, locus YEL061C, strain CIN8 (second series), hits give low values 1.01 | S. cerevisiae deletion strains, locus YER015W, strain faa2, hits give low values 0.99 | S. cerevisiae deletion strains, locus YER016W, strain bim1, hits give low values 0.994 | S. cerevisiae deletion strains, locus YER110C, hits give low values 1.02 | S. cerevisiae deletion strains, locus YER111C, strain swi4, hits give low values 0.989 | S. cerevisiae deletion strains, locus YER155C, strain BEM2 (second series), hits give low values 1 | S. cerevisiae deletion strains, locus YER155C, strain BEM2, hits give low values 1 | S. cerevisiae deletion strains, locus YER167W, strain BCK2, hits give low values 1 | S. cerevisiae deletion strains, locus YFR010W, strain ubp6, hits give low values 1.01 | S. cerevisiae deletion strains, locus YGL078C, strain dbp3, hits give low values 1.04 | S. cerevisiae deletion strains, locus YGL086W, strain mad1, hits give low values 1 | S. cerevisiae deletion strains, locus YGL167C, strain pmr1, hits give low values 0.99 | S. cerevisiae deletion strains, locus YGL173C, strain kem1, hits give low values 0.998 | S. cerevisiae deletion strains, locus YGL227W, strain vid30, hits give low values 1 | S. cerevisiae deletion strains, locus YGL240W, strain doc1, hits give low values 0.994 | S. cerevisiae deletion strains, locus YGL248W, strain PDE1, hits give low values 1.04 | S. cerevisiae deletion strains, locus YGL253W, strain hxk2, hits give low values 1 | S. cerevisiae deletion strains, locus YGR078C, strain PAC10, hits give low values 1.04 | S. cerevisiae deletion strains, locus YGR135W, strain pre9, hits give low values 1.06 | S. cerevisiae deletion strains, locus YGR252W, strain gcn5, hits give low values 1.09 | S. cerevisiae deletion strains, locus YHR013C, strain ard1, hits give low values 1 | S. cerevisiae deletion strains, locus YHR027C, strain rpn1, hits give low values 0.996 | S. cerevisiae deletion strains, locus YHR030C, strain SLT2, hits give low values 0.996 | S. cerevisiae deletion strains, locus YHR079C, strain IRE1 (second series), hits give low values 1.01 | S. cerevisiae deletion strains, locus YHR079C, strain IRE1, hits give low values 0.994 | S. cerevisiae deletion strains, locus YHR094C, strain hxt1, hits give low values 1.02 | S. cerevisiae deletion strains, locus YHR129C, strain ARP1, hits give low values 1.01 | S. cerevisiae deletion strains, locus YHR142W, strain chs7, hits give low values 1.01 | S. cerevisiae deletion strains, locus YHR200W, strain rpn10, hits give low values 1.03 | S. cerevisiae deletion strains, locus YIL066C, strain RNR3, hits give low values 1.01 | S. cerevisiae deletion strains, locus YIL073C, strain SPO22, hits give low values 1.06 | S. cerevisiae deletion strains, locus YIL125W, strain kgd1, hits give low values 1.01 | S. cerevisiae deletion strains, locus YIR030C, strain dcg1, hits give low values 0.996 | S. cerevisiae deletion strains, locus YJL092W, strain hpr5, hits give low values 0.995 | S. cerevisiae deletion strains, locus YJL095W, strain BCK1 (second series), hits give low values 1.02 | S. cerevisiae deletion strains, locus YJL095W, strain BCK1, hits give low values 1.05 and 0.98 | S. cerevisiae deletion strains, locus YJL115W, strain asf1, hits give low values 0.99 | S. cerevisiae deletion strains, locus YJL129C, strain trk1, hits give low values 1.01 | S. cerevisiae deletion strains, locus YJL134W, strain LCB3, hits give low values 1 | S. cerevisiae deletion strains, locus YJL154C, strain vps35, hits give low values 0.998 | S. cerevisiae deletion strains, locus YJL164C, strain tpk1, hits give low values 0.997 | S. cerevisiae deletion strains, locus YJL166W, strain qcr8, hits give low values 0.997 | S. cerevisiae deletion strains, locus YJL168C, strain set2, hits give low values 1.01 | S. cerevisiae deletion strains, locus YJL187C, strain SWE1 (second series), hits give low values 1.05 | S. cerevisiae deletion strains, locus YJL187C, strain SWE1, hits give low values 0.997 | S. cerevisiae deletion strains, locus YJR066W, strain TOR1, hits give low values 0.953 | S. cerevisiae deletion strains, locus YKL009W, strain mrt4, hits give low values 0.998 | S. cerevisiae deletion strains, locus YKL068W, hits give low values 1.01 | S. cerevisiae deletion strains, locus YKL085W, strain MDH1 (second series), hits give low values 1.01 | S. cerevisiae deletion strains, locus YKL085W, strain MDH1, hits give low values 1.01 | S. cerevisiae deletion strains, locus YKL160W, strain elf1, hits give low values 0.998 | S. cerevisiae deletion strains, locus YKL190W, strain CNB1, hits give low values 1.01 | S. cerevisiae deletion strains, locus YKR001C, strain vps1, hits give low values 1.01 | S. cerevisiae deletion strains, locus YKR026C, strain gcn3, hits give low values 0.999 | S. cerevisiae deletion strains, locus YKR091W, strain srl3, hits give low values 0.996 | S. cerevisiae deletion strains, locus YLL001W, strain dnm1, hits give low values 1 | S. cerevisiae deletion strains, locus YLL026W, hits give low values 0.983 | S. cerevisiae deletion strains, locus YLL041C, strain sdh2, hits give low values 1.02 | S. cerevisiae deletion strains, locus YLR027C, strain aat2, hits give low values 0.985 | S. cerevisiae deletion strains, locus YLR039C, strain RIC1, hits give low values 1.06 | S. cerevisiae deletion strains, locus YLR058C, strain SHM2, hits give low values 1.02 | S. cerevisiae deletion strains, locus YLR102C, strain apc9, hits give low values 1 | S. cerevisiae deletion strains, locus YLR113W, strain HOG1, hits give low values 0.975 | S. cerevisiae deletion strains, locus YLR221C, strain rsa3, hits give low values 1 | S. cerevisiae deletion strains, locus YLR258W, strain gsy2, hits give low values 0.993 | S. cerevisiae deletion strains, locus YLR262C, strain YPT6 (second series), hits give low values 1.02 | S. cerevisiae deletion strains, locus YLR268W, strain sec22, hits give low values 0.992 | S. cerevisiae deletion strains, locus YLR320W, strain mms22, hits give low values 1 | S. cerevisiae deletion strains, locus YLR342W, strain FKS1, hits give low values 0.994 | S. cerevisiae deletion strains, locus YLR357W, strain rsc2, hits give low values 0.968 | S. cerevisiae deletion strains, locus YLR370C, strain arc18, hits give low values 0.986 | S. cerevisiae deletion strains, locus YLR371W, strain rom2, hits give low values 1 | S. cerevisiae deletion strains, locus YLR384C, strain iki3, hits give low values 0.999 | S. cerevisiae deletion strains, locus YLR418C, strain cdc73, hits give low values 1.05 | S. cerevisiae deletion strains, locus YML016C, strain PPZ1, hits give low values 1.01 | S. cerevisiae deletion strains, locus YML032C, strain rad52, hits give low values 1 | S. cerevisiae deletion strains, locus YML120C, strain ndi1, hits give low values 1.01 | S. cerevisiae deletion strains, locus YML124C, strain tub3, hits give low values 0.999 | S. cerevisiae deletion strains, locus YMR058W, strain fet3, hits give low values 1 | S. cerevisiae deletion strains, locus YMR078C, strain ctf18, hits give low values 1.01 | S. cerevisiae deletion strains, locus YMR125W, strain sto1, hits give low values 0.982 | S. cerevisiae deletion strains, locus YMR129W, hits give low values 1.02 | S. cerevisiae deletion strains, locus YMR205C, strain PFK2, hits give low values 0.997 | S. cerevisiae deletion strains, locus YMR223W, strain ubp8, hits give low values 1.02 | S. cerevisiae deletion strains, locus YMR231W, strain pep5, hits give low values 0.995 | S. cerevisiae deletion strains, locus YMR263W, strain SAP30, hits give low values 1.02 | S. cerevisiae deletion strains, locus YMR307W, strain GAS1, hits give low values 0.976 | S. cerevisiae deletion strains, locus YNL067W, strain RPL9B, hits give low values 1.03 | S. cerevisiae deletion strains, locus YNL071W, strain lat1, hits give low values 0.999 | S. cerevisiae deletion strains, locus YNL153C, strain GIM3, hits give low values 1.04 | S. cerevisiae deletion strains, locus YNL183C, strain NPR1, hits give low values 0.957 | S. cerevisiae deletion strains, locus YNL209W, strain ssb2, hits give low values 0.978 | S. cerevisiae deletion strains, locus YNL233W, strain BNI4, hits give low values 1.04 | S. cerevisiae deletion strains, locus YNL248C, strain rpa49, hits give low values 1.02 | S. cerevisiae deletion strains, locus YNL250W, strain rad50, hits give low values 1.03 | S. cerevisiae deletion strains, locus YNL271C, strain bni1, hits give low values 1.01 | S. cerevisiae deletion strains, locus YNL298W, strain CLA4, hits give low values 1.01 | S. cerevisiae deletion strains, locus YNL307C, strain MCK1, hits give low values 1.02 | S. cerevisiae deletion strains, locus YNL322C, strain KRE1 (second series), hits give low values 0.983 | S. cerevisiae deletion strains, locus YNR049C, strain mso1, hits give low values 0.992 | S. cerevisiae deletion strains, locus YNR052C, strain pop2, hits give low values 1.03 | S. cerevisiae deletion strains, locus YOL012C, strain htz1 1.56 | S. cerevisiae deletion strains, locus YOL147C, strain pex11, hits give low values 1.01 | S. cerevisiae deletion strains, locus YOR001W, strain rrp6, hits give low values 1.01 | S. cerevisiae deletion strains, locus YOR061W, strain CKA2, hits give low values 1.01 | S. cerevisiae deletion strains, locus YOR069W, strain VPS5, hits give low values 1.01 | S. cerevisiae deletion strains, locus YOR070C, strain gyp1, hits give low values 0.98 | S. cerevisiae deletion strains, locus YOR080W, strain dia2, hits give low values 0.998 | S. cerevisiae deletion strains, locus YOR083W, strain WHI5, hits give low values 0.994 | S. cerevisiae deletion strains, locus YOR106W, strain vam3, hits give low values 1.01 | S. cerevisiae deletion strains, locus YOR136W, strain idh2, hits give low values 1.01 | S. cerevisiae deletion strains, locus YOR144C, strain elg1, hits give low values 1 | S. cerevisiae deletion strains, locus YOR184W, strain ser1, hits give low values 0.995 | S. cerevisiae deletion strains, locus YOR231W, strain MKK1, hits give low values 0.969 | S. cerevisiae deletion strains, locus YOR265W, strain rbl2, hits give low values 0.981 | S. cerevisiae deletion strains, locus YOR270C, strain vph1, hits give low values 1.03 | S. cerevisiae deletion strains, locus YOR290C, strain snf2, hits give low values 0.994 | S. cerevisiae deletion strains, locus YOR316C, strain cot1, hits give low values 1.02 | S. cerevisiae deletion strains, locus YPL051W, strain arl3, hits give low values 0.972 | S. cerevisiae deletion strains, locus YPL078C, strain atp4, hits give low values 1 | S. cerevisiae deletion strains, locus YPL106C, strain sse1, hits give low values 0.963 | S. cerevisiae deletion strains, locus YPL240C, strain hsp82, hits give low values 0.996 | S. cerevisiae deletion strains, locus YPL256C, strain CLN2, hits give low values 1.01 | S. cerevisiae deletion strains, locus YPR119W, strain clb2, hits give low values 1 | S. cerevisiae deletion strains, locus YPR141C, strain kar3, hits give low values 0.993 | S. cerevisiae deletion strains, locus YPR163C, strain tif3, hits give low values 1.01 | S. cerevisiae deletion strains, locus YPR167C, strain met16, hits give low values 1.01 | S. cerevisiae deletion strains, strain wtn01, hits give low values 0.986 | S. cerevisiae strains, strain wild type, hits give low values 1.02
